Results from PubChem BioAssay (Tox21).
Results filed as inconclusive are left out. Where a call stands in place of a potency, no number is given. Active and inactive are the calls of the source. Calls follow the shape of the dose curve; as a rule, active = well fitted inhibition curve with a large enough effect in the signal ratio in the repeat runs (not every such curve was filed as active); inconclusive = weak or mixed curves; inactive = flat fitted curve, though single readings scatter; the % refers to the signal ratio.

biological target: Progesterone receptor (Homo sapiens) (UniProt P06401); assay: qHTS assay to identify small molecule antagonists of the progesterone receptor (PR) signaling pathway (AID 1346795); conditions: PR-UAS-bla HEK293T, beta-lactamase FRET ratio, 16 h; series mostly up to 92.4 µM
Sequence (P06401 whole entry, looked up): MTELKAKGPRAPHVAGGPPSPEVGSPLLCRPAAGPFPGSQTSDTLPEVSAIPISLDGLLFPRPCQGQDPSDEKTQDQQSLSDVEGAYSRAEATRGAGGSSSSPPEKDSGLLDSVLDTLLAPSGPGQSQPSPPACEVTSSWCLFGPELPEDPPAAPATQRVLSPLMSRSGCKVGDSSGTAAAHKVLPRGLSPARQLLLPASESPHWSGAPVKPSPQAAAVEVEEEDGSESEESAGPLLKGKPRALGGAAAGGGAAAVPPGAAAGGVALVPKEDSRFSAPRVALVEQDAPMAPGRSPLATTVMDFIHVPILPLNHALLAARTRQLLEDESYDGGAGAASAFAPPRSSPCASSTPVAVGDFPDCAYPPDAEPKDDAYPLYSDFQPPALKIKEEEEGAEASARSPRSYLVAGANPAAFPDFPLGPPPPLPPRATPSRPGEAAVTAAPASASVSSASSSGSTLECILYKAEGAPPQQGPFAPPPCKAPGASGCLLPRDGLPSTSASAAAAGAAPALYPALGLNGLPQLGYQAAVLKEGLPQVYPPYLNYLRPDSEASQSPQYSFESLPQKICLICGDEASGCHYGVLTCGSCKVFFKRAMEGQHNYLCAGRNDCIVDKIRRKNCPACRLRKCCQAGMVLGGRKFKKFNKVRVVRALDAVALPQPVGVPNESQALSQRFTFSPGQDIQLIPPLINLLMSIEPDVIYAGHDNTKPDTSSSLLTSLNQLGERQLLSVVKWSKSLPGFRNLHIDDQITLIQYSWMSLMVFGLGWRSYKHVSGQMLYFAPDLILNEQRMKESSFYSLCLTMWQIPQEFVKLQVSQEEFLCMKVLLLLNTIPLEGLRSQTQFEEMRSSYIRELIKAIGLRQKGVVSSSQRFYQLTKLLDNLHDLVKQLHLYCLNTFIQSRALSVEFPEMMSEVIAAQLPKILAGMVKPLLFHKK
Summary of the method: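 After 6 hr plating at 37C in 2% stripped-serum medium, PR-UAS-bla HEK293T cells got compounds, then 1 nM R5020. Sixteen hours later, LiveBLAzer substrate was applied for 2 hr at room temperature and fluorescence was recorded.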

Row | SMILES | Potency
1 | CCCCCCCCOC(=O)c1ccc(C(=O)OCCCCCCCC)c(C(=O)OCCCCCCCC)c1 | inactive
2 | CC(C)O.CC(C)O.OCCN(CCO)CCO.OCCN(CCO)CCO.[Ti] | inactive
3 | C[N+](C)(C)CCCl | inactive
4 | C=CCN1CC[C@]23c4c5ccc(O)c4O[C@H]2C(=O)CC[C@@]3(O)[C@H]1C5 | inactive
5 | CCOC(=O)C(Cl)C(C)=O (stereo not given) | inactive
6 | CC(Cl)Cl | inactive
7 | C=COC(C)=O | inactive
8 | COC(=O)c1cncn1C(C)c1ccccc1 (stereo not given) | inactive
9 | Clc1cc(Cl)c(Cl)c(Cl)c1 | inactive
10 | C[C@@H]1CC[C@H]2[C@@H](C)C(=O)O[C@@H]3O[C@@]4(C)CC[C@@H]1[C@]32OO4 | inactive
11 | CCBr | inactive
12 | CCOP(O)OCC | inactive
13 | CC(C)(OO)c1ccccc1 | inactive
14 | CC1C(=O)C[C@]2(C(C)C)C[C@H]12 (stereo not given in full) | inactive
15 | CC/C(=N\OC/C=C/Cl)C1=C(O)CC(C2CCOCC2)CC1=O (stereo not given) | inactive
16 | CC(C)(CCl)C(=O)Cl | inactive
17 | C=CC(=O)OCC(C)O (stereo not given) | inactive
18 | CCOS(C)(=O)=O | inactive
19 | C[C@H]1CNCCc2ccc(Cl)cc21 | inactive
20 | CCC(Br)(CC)C(=O)NC(N)=O | inactive
21 | COC(C)(C)CCC[C@H](C)C/C=C/C(C)=C/C(=O)OC(C)C | inactive
22 | Clc1cc(C(Cl)(Cl)Cl)cnc1Cl | inactive
23 | CCCCNP(N)(N)=S | inactive
24 | CC(=O)[C@H]1CC[C@H]2[C@@H]3CC[C@H]4C[C@](C)(O)CC[C@]4(C)[C@H]3CC[C@]12C | inactive
25 | O=C(O)C(F)(F)C(F)(F)C(F)(F)C(F)(F)C(F)(F)C(F)(F)C(F)(F)C(F)(F)C(F)(F)F | inactive
